From PubChem BioAssay AID1159580 (chemical genetic matrix, 2015)
Hit rate of the full screen: of about 5,500 compounds, about 2,000 (36%) were called active. About 18% were inconclusive and are not listed. No stated cut-off is given here; in the data, active means normalized growth mostly below about 0.91 (no sharp cut-off); inconclusive means no clear call, values can overlap the other calls; inactive means mostly above about 0.92. Some of the results follow.

Test: chemical genetic growth profiling, strain panel (AID 1159580);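 further: tested at 20 µM; growth read once vehicle control cultures reached saturation at 30 °C; 1 = growth at the plate median or of vehicle wells; lower values mean less growth of the strain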
Conditions: S. cerevisiae deletion strains, growth OD
[1] = locus YHR030C, strain SLT2, active compounds read low
[2] = locus YHR079C, strain IRE1, active compounds read low
[3] = locus YJL095W, strain BCK1, active compounds read low
[4] = locus YJR066W, strain TOR1, active compounds read low
[5] = locus YLR113W, strain HOG1, active compounds read low
[6] = locus YNL183C, strain NPR1, active compounds read low
[7] = locus YOR231W, strain MKK1, active compounds read low
[8] = locus YPL256C, strain CLN2, active compounds read low
[9] = locus YAR019C, strain CDC15, active compounds read low
[10] = locus YBL105C, strain PKC1, active compounds read low
[11] = locus YBR135W, strain CKS1, active compounds read low
[12] = locus YBR136W, strain MEC1, active compounds read low
[13] = locus YBR160W, strain CDC28, active compounds read low
[14] = locus YDL017W, strain CDC7, active compounds read low
[15] = locus YDL028C, strain MPS1, active compounds read low
[16] = locus YDL101C, strain DUN1, active compounds read low
[17] = locus YDL108W, strain KIN28, active compounds read low
[18] = locus YDL132W, strain cdc53, active compounds read low
[19] = locus YDL214C, strain PRR2, active compounds read low
[20] = locus YDR052C, strain DBF4, active compounds read low
[21] = locus YDR054C, strain cdc34, active compounds read low
[22] = locus YDR226W, strain ADK1, active compounds read low
[23] = locus YDR477W, strain SNF1, active compounds read low
[24] = locus YER123W, strain YCK3, active compounds read low
[25] = locus YER133W, strain GLC7, active compounds read low
[26] = locus YFL009W, strain cdc4, active compounds read low
[27] = locus YFL029C, strain CAK1, active compounds read low
[28] = locus YFR003C, strain YPI1, active compounds read low
[29] = locus YFR019W, strain FAB1, active compounds read low
[30] = locus YFR028C, strain CDC14, active compounds read low
[31] = locus YGR040W, strain KSS1, active compounds read low
[32] = locus YGR052W, strain FMP48, active compounds read low
[33] = locus YGR092W, strain DBF2, active compounds read low
[34] = locus YHR082C, strain KSP1, active compounds read low
[35] = locus YHR205W, strain SCH9, active compounds read low
[36] = locus YIL147C, strain SLN1, active compounds read low
[37] = locus YJL128C, strain PBS2, active compounds read low
[38] = locus YJL157C, strain FAR1, active compounds read low
[39] = locus YJR016C, strain ILV3, active compounds read low
[40] = locus YJR066W, strain TOR1 (second series), active compounds read low
[41] = locus YKL048C, strain ELM1, active compounds read low
[42] = locus YKL067W, strain YNK1, active compounds read low
[43] = locus YKL101W, strain HSL1, active compounds read low
[44] = locus YKL193C, strain SDS22, active compounds read low
[45] = locus YKL203C, strain TOR2, active compounds read low
[46] = locus YLR133W, strain CKI1, active compounds read low
[47] = locus YLR403W, strain SFP1, active compounds read low
[48] = locus YML070W, strain DAK1, active compounds read low
[49] = locus YMR001C, strain CDC5, active compounds read low
[50] = locus YMR205C, strain PFK2 (second series), active compounds read low
[51] = locus YMR277W, strain FCP1, active compounds read low
[52] = locus YNL006W, strain LST8, active compounds read low
[53] = locus YNL020C, strain ARK1, active compounds read low
[54] = locus YNL161W, strain CBK1, active compounds read low
[55] = locus YNL207W, strain RIO2, active compounds read low
[56] = locus YNL222W, strain SSU72, active compounds read low
[57] = locus YNL307C, strain MCK1 (second series), active compounds read low
[58] = locus YOL078W, strain AVO1, active compounds read low
[59] = locus YOL136C, strain PFK27, active compounds read low
[60] = locus YOR061W, strain CKA2, active compounds read low
[61] = locus YOR119C, strain RIO1, active compounds read low
[62] = locus YOR329C, strain SCD5, active compounds read low
[63] = locus YPL031C, strain PHO85, active compounds read low
[64] = locus YPL153C, strain RAD53, active compounds read low
[65] = locus YPL204W, strain HRR25, active compounds read low
[66] = locus YPL209C, strain IPL1, active compounds read low
[67] = locus YPR025C, strain CCL1, active compounds read low
[68] = locus YPR106W, strain ISR1, active compounds read low
[69] = locus YPR111W, strain DBF20, active compounds read low
[70] = strain NNK1, active compounds read low
[71] = strain TSCII, active compounds read low

Measured: normalized growth

O=C(CCNNC(=O)c1ccncc1)NCc1ccccc1
inactive: locus YAL040C, strain CLN3, active compounds read low 0.999 | locus YCL061C, strain MRC1 (second series), active compounds read low 1 | locus YDR150W, strain NUM1, active compounds read low 0.998 | locus YDR363W, strain ESC2, active compounds read low 0.959 | locus YER002W, strain NOP16, active compounds read low 0.994 | locus YGR229C, strain SMI1, active compounds read low 0.986 | [1] 0.978 | [2] 0.975 | [3] 0.972 | [4] 0.961 | locus YJR075W, strain HOC1, active compounds read low 0.994 | [5] 0.966 | locus YMR263W, strain SAP30, active compounds read low 0.994 | locus YNL153C, strain GIM3, active compounds read low 0.99 | locus YNL175C, strain NOP13, active compounds read low 0.996 | [6] 0.931 | locus YNL197C, strain WHI3, active compounds read low 0.993 | locus YNL224C, strain SQS1, active compounds read low 0.998 | locus YOR083W, strain WHI5 (second series), active compounds read low 1 | [7] 0.97 | locus YPL055C, strain LGE1, active compounds read low 0.987 | locus YPL241C, strain CIN2, active compounds read low 1 | [8] 0.974

O=C(Nc1ccc(N2CCOCC2)cc1)c1ccc(-n2cccn2)cc1
inactive: [9] 0.994 | [10] 0.982 | [11] 0.974 | [12] 0.979 | [13] 0.975 | [14] 0.983 | [15] 0.985 | [16] 0.981 | [17] 0.974 | [18] 0.973 | [19] 0.959 | [20] 0.985 | [21] 0.987 | [22] 0.982 | [23] 0.96 | [24] 0.915 | [25] 0.957 | [26] 0.988 | [27] 0.988 | [28] 0.988 | [29] 0.955 | [30] 0.977 | [31] 0.953 | [32] 1.01 | [33] 0.991 | [1] 1.13 | [2] 1.1 | [34] 1.07 | [35] 0.982 | [36] 0.972 | [3] 1 | [37] 0.95 | [38] 0.966 | [39] 0.986 | [40] 0.96 | [4] 1.1 | [41] 0.946 | [42] 0.954 | [43] 0.931 | [44] 0.981 | [45] 1.04 | [5] 0.9 | [46] 0.962 | [47] 0.984 | [48] 0.928 | [49] 0.983 | [50] 0.95 | [51] 0.985 | [52] 0.979 | [53] 0.96 | [54] 0.978 | [6] 1.03 | [55] 0.979 | [56] 0.977 | [57] 0.958 | [58] 0.972 | [59] 0.923 | [60] 0.952 | [61] 1.01 | [7] 0.949 | [62] 0.985 | [63] 0.962 | [64] 0.958 | [65] 0.924 | [66] 0.979 | [8] 1.02 | [67] 0.982 | [68] 0.976 | [69] 0.968 | [70] 0.977 | [71] 0.982

O=C(NCc1ccncc1)c1ccc(-n2cccn2)cc1
inactive: [9] 0.989 | [10] 0.984 | [11] 0.982 | [12] 0.982 | [13] 0.984 | [14] 0.992 | [15] 0.983 | [16] 0.982 | [17] 0.982 | [18] 0.984 | [19] 0.972 | [20] 0.987 | [21] 0.988 | [22] 0.983 | [23] 0.972 | [24] 0.941 | [25] 0.969 | [26] 0.981 | [27] 0.988 | [28] 0.98 | [29] 0.962 | [30] 0.979 | [31] 0.96 | [32] 1 | [33] 0.985 | [1] 1.11 | [2] 1.1 | [34] 1.05 | [35] 0.985 | [36] 0.982 | [3] 0.981 | [37] 0.953 | [38] 0.973 | [39] 0.984 | [40] 0.971 | [4] 1.09 | [41] 0.959 | [42] 0.972 | [43] 0.962 | [44] 0.976 | [45] 1.03 | [46] 0.955 | [47] 0.99 | [48] 0.954 | [49] 0.984 | [50] 0.973 | [51] 0.978 | [52] 0.993 | [53] 0.974 | [54] 0.985 | [6] 1.02 | [55] 0.981 | [56] 0.982 | [57] 0.966 | [58] 0.981 | [59] 0.928 | [60] 0.965 | [61] 1.02 | [7] 0.95 | [62] 0.986 | [63] 0.964 | [64] 0.969 | [65] 0.935 | [66] 0.984 | [8] 1.02 | [67] 0.987 | [68] 0.982 | [69] 0.968 | [70] 0.984 | [71] 0.981
active: [5] 0.854
